Test results published in the supplement of paper PMC3342239.
Counter-ions that a name gives are not always drawn.

test system: Saccharomyces cerevisiae; experiment: fraction of cells in G1 phase (DNA content, flow cytometry); higher = more cells with unreplicated DNA (G1 delay); details: temperature: 30 C; YPD; BY4741 PDR5+ SNQ2+; drug added to: actively dividing cells; 4.33 h
Method: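 S. cerevisiae cultures in YPD at 30°C were treated with each drug of the Enzo FDA-approved library at 20 µg/ml (final µM given per drug). Cells were fixed after 6–7 h (S1) or 6 h (S2), or after 4.33 h for BY4741 (S3), then stained with SYTOX Green. %G1 is the Dean-Jett-Fox G1 peak area divided by the G1+G2/M peak areas, written as a fraction and averaged over at least two independent experiments. DMSO reference: mean ~0.49; >0.60 is called High G1 and <0.3876 Low G1. Scale: lower means mitotic delay.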

Going from `Cc1ccc(C)c(OCCCC(C)(C)C(=O)O)c1` [Gemfibrozil] (79.8911 µM) to `OC(Cn1cncn1)(Cn1cncn1)c1ccc(F)cc1F` [Fluconazole] (65.3004 µM), the “fraction of cells in G1 phase” value falls from 0.51 to 0.441.

same assay, conditions: temperature: 30 C; YPD; JTY2953 pdr5 snq2 (sensitized); drug added to: actively dividing cells; 6 h

Going from `COc1ccc(CN2CCN(C(c3ccc(F)cc3)c3ccc(F)cc3)CC2)c(OC)c1OC` [Lomerizine HCl] (42.685 µM) to `c1ccc(-c2ccc(C(c3ccccc3)n3ccnc3)cc2)cc1` (stereo not given) [Bifonazole] (64.4325 µM), the “fraction of cells in G1 phase” value falls from 0.558 to 0.474.

First: Cc1ccc(C)c(OCCCC(C)(C)C(=O)O)c1 [Gemfibrozil] (79.8911 µM)
Second: COC(=O)C1=C(C)NC(C)=C(C(=O)OCC(C)C)C1c1ccccc1[N+](=O)[O-] (stereo not given) [Nisoldipine] (51.4901 µM)
The “fraction of cells in G1 phase” value of the first is higher: 0.667 for the first, 0.587 for the second.

First: OC(Cn1cncn1)(Cn1cncn1)c1ccc(F)cc1F [Fluconazole] (65.3004 µM)
Second: Clc1ccc(CCC(Cn2ccnc2)Sc2c(Cl)cccc2Cl)cc1 (stereo not given) [Butoconazole nitrate] (42.123 µM)
The “fraction of cells in G1 phase” value of the first is higher: 0.711 for the first, 0.478 for the second.

With `O=C1Nc2ccc(Cl)cc2[C@@](C#CC2CC2)(C(F)(F)F)O1` [Efavirenz] (63.355 µM) the “fraction of cells in G1 phase” value was 0.4.

same assay, conditions: temperature: 30 C; YPD; JTY2953 pdr5 snq2 (sensitized); drug added to: cultures diluted from stationary phase; 6-7 h

Going from `COc1ccc(CN2CCN(C(c3ccc(F)cc3)c3ccc(F)cc3)CC2)c(OC)c1OC` [Lomerizine HCl] (42.685 µM) to `CC(=O)Oc1ccc(C(c2ccc(OC(C)=O)cc2)c2ccccn2)cc1` [Bisacodyl] (55.3402 µM), the “fraction of cells in G1 phase” value falls from 0.638 to 0.499.

Compared with `CN/C(=N\CCSCc1nc[nH]c1C)NC#N` [Cimetidine] (79.2571 µM), `Cc1ccc(C)c(OCCCC(C)(C)C(=O)O)c1` [Gemfibrozil] (79.8911 µM) is higher in “fraction of cells in G1 phase” value: 0.5 for the first, 0.611 for the second.

First: CC(N/C(=N\C#N)Nc1ccncc1)C(C)(C)C (stereo not given) [Pinacidil] (81.5229 µM)
Second: CC(C)Cn1cnc2c(N)nc3ccccc3c21 [Imiquimod] (83.2257 µM)
The “fraction of cells in G1 phase” value of the first is higher: 0.51 for the first, 0.484 for the second.

Going from `N=C(N)NC(=O)Cc1c(Cl)cccc1Cl` [Guanfacine HCl] (70.7818 µM) to `Clc1cccc(Cl)c1NC1=NCCN1` [Clonidine HCl] (75.0469 µM), the “fraction of cells in G1 phase” value rises from 0.495 to 0.504.

First: CC1(C)S[C@@H]2[C@H](NC(=O)[C@H](N)c3ccc(O)cc3)C(=O)N2[C@H]1C(=O)O [Amoxicillin] (54.7345 µM)
Second: COC(=O)C1=C(C)NC(C)=C(C(=O)OCC(C)C)C1c1ccccc1[N+](=O)[O-] (stereo not given) [Nisoldipine] (51.4901 µM)
The “fraction of cells in G1 phase” value of the first is lower: 0.457 for the first, 0.605 for the second.

Compared with `c1ccc(-c2ccc(C(c3ccccc3)n3ccnc3)cc2)cc1` (stereo not given) [Bifonazole] (64.4325 µM), `O=C(O)CCC(=O)c1ccc(-c2ccccc2)cc1` [Fenbufen] (78.6509 µM) is lower in “fraction of cells in G1 phase” value: 0.758 for the first, 0.572 for the second.

Compared with `CCC(=O)O[C@@H](O[P@](=O)(CCCCc1ccccc1)CC(=O)N1C[C@H](C2CCCCC2)C[C@H]1C(=O)O)C(C)C` [Fosinopril] (35.4813 µM), `CC[C@]1(O)C[C@@H]2CN(CCc3c([nH]c4ccccc34)[C@@](C(=O)OC)(c3cc4c(cc3OC)N(C)[C@H]3[C@@](O)(C(=O)OC)[C@H](OC(C)=O)[C@]5(CC)C=CCN6CC[C@]43[C@@H]65)C2)C1` [Vinblastine sulfate] (21.9998 µM) is lower in “fraction of cells in G1 phase” value: 0.501 for the first, 0.495 for the second.

First: N[C@@H](Cc1cc(I)c(Oc2cc(I)c(O)c(I)c2)c(I)c1)C(=O)O (25.7441 µM)
Second: CC1(C)C[C@@H]1C(=O)N/C(=C\CCCCSC[C@H](N)C(=O)O)C(=O)O [Cilastatin] (55.7942 µM)
The “fraction of cells in G1 phase” value of the first is higher: 0.486 for the first, 0.484 for the second.

Compared with `CC(=O)O[C@@]12CO[C@@H]1C[C@H](O)[C@@]1(C)C(=O)[C@H](O)C3=C(C)[C@@H](OC(=O)[C@H](O)[C@@H](NC(=O)OC(C)(C)C)c4ccccc4)C[C@@](O)([C@@H](OC(=O)c4ccccc4)[C@H]21)C3(C)C` [Docetaxil] (24.7555 µM), `CN(C)CCCSc1ccccc1NC(=O)/C=C/c1ccccc1` [Cinanserin] (58.7387 µM) is lower in “fraction of cells in G1 phase” value: 0.507 for the first, 0.456 for the second.

First: Cn1c(=O)c2c(ncn2CC2OCCO2)n(C)c1=O [Doxofylline] (75.1149 µM)
Second: C[C@@H]1C(=O)O[C@H]2C[C@@]34[C@H]5C[C@@H](C(C)(C)C)[C@]36[C@@H](OC(=O)[C@@H]6O)O[C@@]4(C(=O)O5)[C@]21O [Ginkgolide a] (48.9705 µM)
The “fraction of cells in G1 phase” value of the first is lower: 0.465 for the first, 0.512 for the second.

First: N#Cc1ccc(C(c2ccc(C#N)cc2)n2cncn2)cc1 [Letrozole] (70.099 µM)
Second: Clc1ccc(CCC(Cn2ccnc2)Sc2c(Cl)cccc2Cl)cc1 (stereo not given) [Butoconazole nitrate] (42.123 µM)
The “fraction of cells in G1 phase” value of the first is lower: 0.519 for the first, 0.904 for the second.

Going from `OC(Cn1cncn1)(Cn1cncn1)c1ccc(F)cc1F` [Fluconazole] (65.3004 µM) to `O=C(O)c1ccccc1Nc1cccc(C(F)(F)F)c1` [Flufenamic acid] (71.1145 µM), the “fraction of cells in G1 phase” value falls from 0.611 to 0.582.

Going from `C[N+]1(C)[C@@H]2CC(OC(=O)C(O)(c3cccs3)c3cccs3)C[C@H]1[C@@H]1O[C@@H]12` (stereo not given in full) [Tiotropium Br] (42.3349 µM) to `O=C(O[C@@H]1C[C@@H]2C[C@H]3C[C@H](C1)N2CC3=O)c1c[nH]c2ccccc12` [Dolasetron] (61.6555 µM), the “fraction of cells in G1 phase” value rises from 0.481 to 0.494.

Going from `O=C1Nc2ccc(Cl)cc2[C@@](C#CC2CC2)(C(F)(F)F)O1` [Efavirenz] (63.355 µM) to `Nc1nnc(-c2cccc(Cl)c2Cl)c(N)n1` [Lamotrigine] (78.0958 µM), the “fraction of cells in G1 phase” value falls from 0.879 to 0.493.

First: CCN[C@H]1C[C@H](C)S(=O)(=O)c2sc(S(N)(=O)=O)cc21 [Dorzolamide] (61.6443 µM)
Second: CCCC(CCC)C(=O)O [Valproic acid] (138.681 µM)
The “fraction of cells in G1 phase” value of the first is lower: 0.499 for the first, 0.541 for the second.

For `O=P(O)(O)C(O)(Cn1ccnc1)P(=O)(O)O` [Zoledronic acid] (73.5045 µM), the “fraction of cells in G1 phase” value was 0.486.
